SRC3 TRFRET art – TR-FRET artefact, counter-screen to PPARgamma/SRC-3 agonist assay; PPARgamma/SRC-3 format; hits give high values; actives 0.39% (n = 99,000); AID 1048; TR-FRET ratio at 8 µM
TR-FRET SRC-2 ct – flags TR-FRET format artefacts in PPARgamma SRC-2 recruitment agonist screen. actives 0.4% (n = 200,000). TR-FRET ratio at 8 µM. TR-FRET artefact counter-screen; hits give high values. AID 1049
PPARg SRC3 recr – promotes SRC-3 coactivator recruitment by human PPARgamma; biochemical PPARgamma/SRC-3 coactivator recruitment assay; actives 0.26% (n = 200,000); activation, % at 8 µM; P37231; in the data active = activation above about 23%;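 note: 0% = DMSO and 100% = reference agonist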
PPARg SRC-2 ag – promotes SRC-2 coactivator recruitment by human PPARgamma; P37231; PPARgamma LBD-SRC-2 recruitment, biochemical; activation, % at 8 µM; actives 0.34% (n = 200,000); AID 1032; in the data active = activation above about 22%;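 note: 0% = vehicle and 100% = reference agonist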
SRC1 TRFRET art – TR-FRET artefact, counter-screen to PPARgamma/SRC-1 agonist assay | TR-FRET detection artefact counter-screen, emission ratio; hits give high values | TR-FRET ratio at 8 µM | actives 0.34% (n = 99,000); in the data active = TR-FRET ratio above about 2300
PPARg SRC-1 ag – agonists of human PPARgamma SRC-1 coactivator recruitment. P37231. PPARgamma-SRC-1 coactivator recruitment biochemical assay. activation, % at 8 µM. actives 0.41% (n = 200,000). AID 631; in the data active = activation above about 19%;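 note: 0% = DMSO and 100% = reference agonist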
PPARg SRC2 conf – confirmation of agonists of SRC-2 recruitment by human PPARgamma | shares compounds with PPARg SRC3 recr | biochemical SRC-2 recruitment by PPARgamma | activation, % at 8 µM | actives 52% (n = 790); in the data active = activation above about 22%;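 note: 0% = vehicle alone and 100% = reference agonist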
PPARg SRC1 conf – confirmation of agonists of SRC-1 recruitment by human PPARgamma; activation, % at 8 µM; PPARgamma–SRC-1 coactivator recruitment biochemical assay; actives 43% (n = 790); shares compounds with PPARg SRC3 recr; AID 1300; in the data active = activation above about 20%;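 note: 0% = vehicle wells and 100% = reference agonist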
PPARg SRC3 conf – human PPARgamma SRC-3 recruitment agonism, confirmation | shares compounds with PPARg SRC3 recr | biochemical PPARgamma-SRC-3 coactivator recruitment, agonist mode | actives 29% (n = 790) | AID 1301 | activation, % at 8 µM; in the data active = activation above about 24%;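 note: 0% = vehicle wells and 100% = reference agonist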
An asterisk follows results filed as active. This is a sample that favours compounds with a hit; in the whole collection about 0.9% have one here. Cut-off read from the data, not from the text of the source, unless noted: active = TR-FRET ratio above about 2000; inactive = the rest.

How did COc1ccc(-c2cc(C(=O)NCCc3ccccc3)no2)cc1OC do in these assays?
TR-FRET SRC-2 ct: 1554; PPARg SRC3 recr: -8.1; PPARg SRC-2 ag: -2.2; PPARg SRC-1 ag: 4.6

Results for O=C(Nc1nc(=O)c2ccccc2s1)c1ccc(Cl)cc1 ?
TR-FRET SRC-2 ct: 1596; PPARg SRC3 recr: 16.1; PPARg SRC-2 ag: 6.1; PPARg SRC-1 ag: 20.2*; PPARg SRC2 conf: 11.4; PPARg SRC1 conf: 11.4; PPARg SRC3 conf: 8.3

What do the screens show for `COCCNC(=O)CSc1cc(=O)n(C)c2cc(Cl)ccc12`?
SRC3 TRFRET art: 2886*; TR-FRET SRC-2 ct: 2945*; PPARg SRC3 recr: 39.9*; PPARg SRC-2 ag: 27.6*; SRC1 TRFRET art: 3701*; PPARg SRC-1 ag: 62.1*; PPARg SRC2 conf: 38.6*; PPARg SRC1 conf: 25.5*; PPARg SRC3 conf: 26.9*

Results for Cn1c(=O)cc(SCC(=O)NCc2ccco2)c2ccccc21 ?
TR-FRET SRC-2 ct: 2082*; PPARg SRC3 recr: 37.6*; PPARg SRC-2 ag: 35.6*; PPARg SRC-1 ag: 27.8*; PPARg SRC2 conf: 33.2*; PPARg SRC1 conf: 22.3*; PPARg SRC3 conf: 21.1

What do the screens show for `O=C(Nc1nc(-c2ccc3c(c2)OCCO3)cs1)c1ccc(S(=O)(=O)N2CCCCC2)cc1`?
TR-FRET SRC-2 ct: 1917; PPARg SRC3 recr: 8.8; PPARg SRC-2 ag: 16.5; PPARg SRC-1 ag: 5.8

Results for CNC(=O)c1ccccc1NC(=O)c1ccco1 ?
TR-FRET SRC-2 ct: 1511; PPARg SRC3 recr: 13.2; PPARg SRC-2 ag: 7.4; PPARg SRC-1 ag: 6.8

Results for COc1cc2nc(SCc3ccc(Cl)cc3Cl)n(Cc3cccs3)c(=N)c2cc1OC ?
TR-FRET SRC-2 ct: 1489; PPARg SRC3 recr: -2.1; PPARg SRC-2 ag: 3.1; PPARg SRC-1 ag: -9.3

How did CNC(=S)N1N=C(c2ccc(C)cc2)CC1c1ccc(Cl)cc1 (stereo not drawn) do in these assays?
TR-FRET SRC-2 ct: 2072*; PPARg SRC3 recr: 13.9; PPARg SRC-2 ag: 23.2*; PPARg SRC-1 ag: 6.4; PPARg SRC2 conf: 13.6; PPARg SRC1 conf: 7.0; PPARg SRC3 conf: 8.9

How did Cc1cccc(Nc2nn3c(=O)c4ccccc4nc3s2)c1 do in these assays?
TR-FRET SRC-2 ct: 1736; PPARg SRC3 recr: 37.1*; PPARg SRC-2 ag: 2.1; PPARg SRC-1 ag: 31.3*; PPARg SRC2 conf: 27.4*; PPARg SRC1 conf: 16.6; PPARg SRC3 conf: 14.8

Results for CC(=O)Oc1cc2cccc(OC(C)=O)c(=O)c2c(OC(C)=O)c1OC(C)=O ?
SRC3 TRFRET art: 1773; TR-FRET SRC-2 ct: 1830; PPARg SRC3 recr: 10.4; PPARg SRC-2 ag: 16.6; SRC1 TRFRET art: 1973; PPARg SRC-1 ag: 11.3; PPARg SRC2 conf: 8.5; PPARg SRC1 conf: 7.5; PPARg SRC3 conf: 4.0

What do the screens show for `COc1ccc(CNC(=O)CSc2nc(-c3ccccc3)cc(-c3cccs3)c2C#N)cc1`?
TR-FRET SRC-2 ct: 3077*; PPARg SRC3 recr: 22.5; PPARg SRC-2 ag: 55.0*; PPARg SRC-1 ag: 14.4; PPARg SRC2 conf: 25.6*; PPARg SRC1 conf: 24.6*; PPARg SRC3 conf: 13.4

What do the screens show for `CC(C)(C)c1ccc(C(=O)NC(=S)NNC(=O)c2cccs2)cc1`?
SRC3 TRFRET art: 1675; TR-FRET SRC-2 ct: 1584; PPARg SRC3 recr: 26.0*; PPARg SRC-2 ag: 14.7; SRC1 TRFRET art: 2055; PPARg SRC-1 ag: 8.8; PPARg SRC2 conf: 6.8; PPARg SRC1 conf: 6.4; PPARg SRC3 conf: 8.5

Results for CCc1ccc2nc3c(c(C(=O)O)c2c1)CCC3 ?
TR-FRET SRC-2 ct: 1632; PPARg SRC3 recr: 9.1; PPARg SRC-2 ag: 8.9; PPARg SRC-1 ag: 0.7

How did O=C(NCC1CCCCC1)c1cccc(S(=O)(=O)NCc2cccnc2)c1 do in these assays?
SRC3 TRFRET art: 1390; TR-FRET SRC-2 ct: 1652; PPARg SRC3 recr: 6.1; PPARg SRC-2 ag: -3.9; SRC1 TRFRET art: 1720; PPARg SRC-1 ag: 8.6

Results for Nc1cc(=O)[nH]c(SCC(=O)Nc2cc([N+](=O)[O-])ccc2Cl)n1 ?
SRC3 TRFRET art: 1620; TR-FRET SRC-2 ct: 1686; PPARg SRC3 recr: 2.1; PPARg SRC-2 ag: 10.6; SRC1 TRFRET art: 1941; PPARg SRC-1 ag: 0.1

Results for COc1cc2oc(=O)c(Br)c(C)c2c(OC)c1OC ?
TR-FRET SRC-2 ct: 2553*; PPARg SRC3 recr: 62.4*; PPARg SRC-2 ag: 46.5*; PPARg SRC-1 ag: 41.4*; PPARg SRC2 conf: 40.4*; PPARg SRC1 conf: 33.6*; PPARg SRC3 conf: 24.3*

What do the screens show for `CCOC(=O)CSc1nnc(NCC(=O)OC(C)C)c(=O)[nH]1`?
TR-FRET SRC-2 ct: 1728; PPARg SRC3 recr: 7.4; PPARg SRC-2 ag: 7.3; PPARg SRC-1 ag: 7.0

Results for CCCCCCC(=O)N(O)C1CC(=O)N(c2ccc(C)cc2)C1=O (stereo not drawn) ?
TR-FRET SRC-2 ct: 1717; PPARg SRC3 recr: 5.5; PPARg SRC-2 ag: 8.1; PPARg SRC-1 ag: -2.2

Results for N#CC(c1nc2ccccc2nc1N1CCCC1)S(=O)(=O)c1ccccc1 (stereo not drawn) ?
TR-FRET SRC-2 ct: 1401; PPARg SRC3 recr: -7.6; PPARg SRC-2 ag: -6.3; PPARg SRC-1 ag: 10.4

What do the screens show for `O=[N+]([O-])c1ccc(N/N=C/c2ccc[nH]2)cc1`?
SRC3 TRFRET art: 1831; TR-FRET SRC-2 ct: 1763; PPARg SRC3 recr: 12.3; PPARg SRC-2 ag: 27.5*; SRC1 TRFRET art: 2294; PPARg SRC-1 ag: 16.7; PPARg SRC2 conf: 6.0; PPARg SRC1 conf: 7.6; PPARg SRC3 conf: 5.0

How did COC(=O)c1cc(Cl)c(NC(=O)c2cc3ccccc3o2)cc1OC do in these assays?
TR-FRET SRC-2 ct: 3198*; PPARg SRC3 recr: 105.1*; PPARg SRC-2 ag: 50.1*; PPARg SRC-1 ag: 96.8*; PPARg SRC2 conf: 58.7*; PPARg SRC1 conf: 52.8*; PPARg SRC3 conf: 40.0*

Results for COc1cccc(C(=O)OCCN(C)C(C)(C)C)c1 ?
TR-FRET SRC-2 ct: 1593; PPARg SRC3 recr: 5.3; PPARg SRC-2 ag: 8.9; PPARg SRC-1 ag: 6.8

What do the screens show for `Cc1ccc2[nH]c3c(=S)nc[nH]c3c2c1`?
SRC3 TRFRET art: 2834*; TR-FRET SRC-2 ct: 2733*; PPARg SRC3 recr: 21.9; PPARg SRC-2 ag: 38.0*; SRC1 TRFRET art: 2302; PPARg SRC-1 ag: 23.2*; PPARg SRC2 conf: 13.7; PPARg SRC1 conf: 5.5; PPARg SRC3 conf: 9.9

How did CCN(C(=O)COC(=O)c1cc(-c2cccc3ccccc23)nc2ccccc12)C1CCS(=O)(=O)C1 (stereo not drawn) do in these assays?
SRC3 TRFRET art: 2078*; TR-FRET SRC-2 ct: 1710; PPARg SRC3 recr: 10.4; PPARg SRC-2 ag: 22.2*; SRC1 TRFRET art: 2115; PPARg SRC-1 ag: 11.4; PPARg SRC2 conf: 9.6; PPARg SRC1 conf: 7.5; PPARg SRC3 conf: 5.4

What do the screens show for `CC(=O)c1cccc(NC(=O)COc2ccccc2C(=O)c2cc(C#N)c(=O)n(C3CCCCC3)c2)c1`?
SRC3 TRFRET art: 1952; TR-FRET SRC-2 ct: 1658; PPARg SRC3 recr: 0.9; PPARg SRC-2 ag: 1.9; SRC1 TRFRET art: 1806; PPARg SRC-1 ag: 0.0

Screens from PubChem.
